Screening results (PubChem)
hNpr1 antagonist – blocks ANP-stimulated signaling of human Npr1 receptor. HEK293 hNpr1 GloSensor cGMP, ANP-stimulated luminescence. actives 1.6% (n = 76,000). P16066. Potency, µM (doses to about 46.3 µM), without a hit: at the highest dose activity change, negative = inhibition, actives largely listed as inhibitors; calls by dose curve; also: nearly all actives have a fitted effect of over 60% in size
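HEK293 cells stably expressing human Npr1 and cGMP GloSensor pGS-40F, loaded 2 h with 2% GloSensor reagent, given compound 30 min at room temperature. Luminescence read before and 20 min after 0.1 nM hNppA.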
HEK293 tox – cytotoxic compounds in HEK 293 cells; AID 1345083; Potency, µM (series often up to 115 µM), inactives show at the top dose activity change, negative = cytotoxicity, usual class: inhibitors; actives 6.6% (n = 94,000); HEK 293 viability, ATP luminescence (CellTiter-Glo), 48-72 h; also: nearly all actives have a fitted effect of over 60% in size
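Cytotoxicity was scored by loss of ATP-coupled luminescence (CellTiter-Glo) in HEK 293 cells. Compound treatment ran 48 or 72 hr at 37 degree Celsius, 5% CO2, 95% humidity.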
Luciferase inh – Photinus pyralis luciferase inhibition; P08659; purified P. pyralis luciferase, luminescence, biochemical; Potency, µM (titrated, usually from 115 µM), hits mostly inhibitors; actives 2.5% (n = 76,000); also: nearly all actives have a fitted effect of over 65% in size
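FLuc 10nM, D-luciferin 10uM, ATP 10uM, Mg acetate 10mM, Tris acetate pH 7.5, Tween/BSA; cpd qHTS; enzyme added last; CCD luminescence.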
NIH3T3 tox – kills NIH 3T3 cells | NIH 3T3 viability, CellTiter-Glo ATP luminescence, 48-72 h | AID 1345082 | Potency, µM (series often up to 96.7 µM), for inactives: top-dose activity change, negative = cytotoxicity, most hits filed as inhibitors | actives 4.3% (n = 94,000); also: nearly all actives have a fitted effect of over 55% in size
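Cells were seeded at 400 per well, treated with pin-transferred compound, and kept 48 or 72 hr at 37 °C before CellTiter-Glo addition and luminescence imaging of cellular ATP.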
GPT2 inhibitor – GPT2 alanine aminotransferase inhibition | Q8TD30 | Recombinant GPT2, coupled pyruvate oxidase/HRP Amplex Red fluorescence | Potency, µM (doses to about 57.7 µM), without a hit: top-dose activity change, negative = inhibition, actives largely listed as inhibitors | actives 0.25% (n = 100,000) | AID 1671188; also: nearly all actives have a fitted effect of over 60% in size
Target sequence (Q8TD30 whole entry, looked up): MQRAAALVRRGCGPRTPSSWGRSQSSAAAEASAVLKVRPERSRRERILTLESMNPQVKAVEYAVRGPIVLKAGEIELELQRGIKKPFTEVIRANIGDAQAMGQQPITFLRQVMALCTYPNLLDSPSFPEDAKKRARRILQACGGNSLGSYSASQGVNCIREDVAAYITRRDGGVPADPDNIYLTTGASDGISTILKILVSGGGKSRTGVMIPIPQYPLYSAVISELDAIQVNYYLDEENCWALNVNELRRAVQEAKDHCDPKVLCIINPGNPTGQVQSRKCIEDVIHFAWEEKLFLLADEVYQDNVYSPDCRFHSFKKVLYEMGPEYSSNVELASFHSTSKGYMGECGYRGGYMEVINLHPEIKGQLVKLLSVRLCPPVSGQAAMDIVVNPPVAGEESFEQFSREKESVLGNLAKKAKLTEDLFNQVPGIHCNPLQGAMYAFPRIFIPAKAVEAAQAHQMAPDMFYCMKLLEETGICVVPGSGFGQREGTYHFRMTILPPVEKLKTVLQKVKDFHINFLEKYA
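Fluorescence of coupled pyruvate oxidase/HRP/Amplex Red system (50uM Amplex, 30 min, dark) reports pyruvate formed by GPT2. Enzyme reaction: 10ng/uL GPT2, 2mM L-alanine, 250uM a-KG, 30 min room temperature, pH 7.5; 50uM AOA control.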
An asterisk follows results filed as active; i = inactive; ? = inconclusive; · = no result shown; [ ] = dose if it differs, or a comment. Rows were chosen to be rich in hits. Some 10% of all compounds tested hit in one or more screens of this group. Unless noted, calls follow the shape of the dose curve; as a rule, active = well fitted curve in the direction sought with a large enough effect; inconclusive = small, poorly fitted or top-dose-only effect, or another doubt; inactive = no such curve, though single readings can be large; an effect the other way counts as inactive or inconclusive. % is scaled to controls: 0 for no effect and ±100 for the full control effect; potency is read from the fitted curve at half-maximal effect.

SMILES | hNpr1 antagonist | HEK293 tox | Luciferase inh | NIH3T3 tox | GPT2 inhibitor
c1cncc(-c2cc3c(cn2)CN(Cc2ccncc2)CCN3)c1 | -17.7%[70.6 µM] | ? | i | -17.5%[138 µM] | 1.0%[88.5 µM]
CC(C)Cc1cn(CC2CCCN(C(=O)c3ccc4c(c3)CCO4)C2)nn1 (stereo not drawn) | ? | ? | ? | ? | i
CNC(=O)[C@@H]1C[C@@H](O)CN1C1CCN(C(=O)C2CCCC2)CC1 | 4.4% | -11.5% | i | -6.7% | -12.7%
C[C@H]1[C@@H]2[C@H]3OC(=O)[C@@H](C)[C@@H]3CC[C@@]2(C)CC[C@@H]1NC(=O)c1ccc(C#N)cc1 | 0.3%[70.6 µM] | ? | i | 89.1µM* | 1.9%[88.5 µM]
O=C(NCCCc1ccccc1)C1CCCCN1Cc1ccc(-c2cccs2)cc1 (stereo not drawn) | · | ? | · | ? | i
O=C(c1ccccc1Cl)N1CCC(C(=O)N2CCCC(c3nc4ccncc4[nH]3)C2)CC1 (stereo not drawn) | · | 1.5% | · | -27.1% | i
Cc1ccc(Nc2ccnc(N3CCC(C(=O)NCC4CCCCCC4)CC3)n2)cc1 | · | ? | · | 17.8µM* | -6.6%
CC1=C[C@@H](CO)[C@H](C(C)C)C[C@H]1Cc1nnc(-c2ccc(N(C)C)cc2)o1 | -27.8%[70.6 µM] | ? | ? | 89.1µM* | i
N#Cc1ccc(CN2C[C@@H](COCC(N)=O)[C@H](c3ccncc3)C2)cc1 | -10.9% | 89.1µM* | i | -14.8% | -5.0%
COCCN1Cc2ccc(NCc3ccccc3)nc2C(C)(C(=O)Nc2cccnc2)C1 (stereo not drawn) | 5.0%[70.6 µM] | ? | i | ? | -4.6%[88.5 µM]
O=C(NCc1cccc(Cl)c1)c1noc(-c2ccc(F)cc2)n1 | 2.7% | ? | i | 25.1µM* | i
Cc1nnc(-c2cc(-c3cccc(CO)c3)ccn2)n1C1CCCCC1 | 1.2%[70.6 µM] | -21.3%[172 µM] | i | ? | -14.0%[88.5 µM]
Cn1ncc2c(C(=O)N3CCOCC3)cc(-c3ccc(Cl)nc3)nc21 | · | i | · | ? | i
Cc1cn2nnc(C(=O)NCCc3ccccc3)c2c(=O)[nH]1 | -3.2% | 10.2% | i | 2.5% | i
CCCNC(=O)CC1Sc2ncccc2N(CC)C1=O (stereo not drawn) | 2.0% | 4.4% | i | i | -9.2%
COc1cccc(CNC(=O)C2CCN(C(=O)c3ncn4c3COC(c3ccc(C)cc3)C4)CC2)c1 (stereo not drawn) | -6.7% | 2.8% | ? | -1.1% | i
COc1ccc(C(=O)N2CCc3nc(-c4ccc(Cl)cc4)nc(-c4ccccc4)c3C2)cc1 | 6.1% | 39.8µM* | i | ? | i
CCCN(CC1CC1)C(=O)c1coc(COc2ccc3sc(C)nc3c2)n1 | ? | 39.8µM* | i | ? | -18.2%
Cc1noc(C)c1Cc1ccc(C(=O)N2CCC3(CC2)CC(Cc2ccc(F)cc2)CCO3)o1 (stereo not drawn) | · | 28.2µM* | · | ? | i
Cc1ccc(CC2CCOC3(CCN(C(=O)c4cccs4)CC3)C2)cc1 (stereo not drawn) | ? | 44.7µM* | i | ? | -16.1%
COc1ccc(CN2C(=O)[C@@H]3C[C@@H](CN3Cc3ccccc3)Oc3ccccc32)cc1 | -22.5%[70.6 µM] | 50.1µM* | i | ? | -10.0%[88.5 µM]
O=C(CN1C(=O)NC(c2ccc(Cl)cc2)C2=C1COC2=O)Nc1cccc(F)c1 (stereo not drawn) | -17.1% | 44.7µM* | i | 28.2µM* | i
O=C(Nc1ccccc1F)C1CCN(C(=O)c2ncn3c2COC(c2ccc(F)cc2)C3)CC1 (stereo not drawn) | -3.0% | -0.5% | ? | i | -0.4%
Cn1cc(CN2CCNc3cc(Nc4cccnc4)ncc3C2)cn1 | 1.3%[70.6 µM] | ? | i | ? | 1.6%[88.5 µM]
COc1ccccc1Nc1ccnc(N2CCCC(C(=O)NCc3cccc(F)c3)C2)n1 (stereo not drawn) | · | 11.2µM* | · | 12.6µM* | -1.4%
SMILES | hNpr1 antagonist | HEK293 tox | Luciferase inh | NIH3T3 tox | GPT2 inhibitor
COCCCNC(=O)c1c(OCC(C)C)cc(=O)n2c1CCCCC2 | 3.9% | 0.7% | i | -19.2% | -5.1%
CO[C@H]1C(=O)N(C(C)C)[C@H]1C1CCN(C(=O)Cn2ccc(C)n2)CC1 | 0.5% | 0.1% | 25.1µM* | -1.4% | 2.6%
COc1cccc(-c2cn3cc(C(=O)NCC4CC4)nc3s2)c1 | · | 70.8µM* | · | ? | i
O=C(Nc1ccccc1)N1CCCC(c2nc(CCOCC3CCCC3)no2)C1 (stereo not drawn) | -21.6% | ? | i | ? | ?
CC1=C[C@@H](CN2CCC(CO)CC2)[C@H](C(C)C)C[C@H]1Cc1nnc(-c2cccnc2)o1 | 1.6%[70.6 µM] | ? | i | -29.5%[174 µM] | i
CN(C)CC1(O)CCCN(Cc2ccc(-c3ccc(Cl)cc3)o2)C1 (stereo not drawn) | -3.1% | ? | i | ? | i
CNC(=O)c1cc(-c2ccc(C(F)(F)F)cc2)nc2c1cnn2C | · | -20.2% | · | ? | ·
O=C([C@H]1C[C@H](Oc2ccccc2)CN1C(=O)c1ccco1)N1CCOCC1 | -3.8% | -25.5% | i | i | i
Cc1cc2cc(-c3c(C)noc3C)nc(NCCN(C)C)c2o1 | -3.0%[70.6 µM] | 100µM* | i | ? | 4.8%[88.5 µM]
COCCCNC(=O)[C@@H]1Cc2cn(Cc3nccn3C)c3cccc(c23)[C@H](CC(C)C)N1 | -2.6%[70.6 µM] | ? | i | -40.7%[174 µM] | ?
CC(C)Cn1c(=O)c(C(=O)N2CCN(C(=O)N(C)C)CC2)nc2cccnc21 | · | -4.6% | · | -16.6% | i
CN1CCCC2(C1)CN(Cc1cccnc1)c1ccc(C(=O)NCC3CCCCC3)cc12 (stereo not drawn) | 1.5%[70.6 µM] | 89.1µM* | i | 35.5µM* | 3.1%[88.5 µM]
